Test results: the supplement of paper PMC10849652
About 8,800 targets were measured; listed, in parts, are those with a hit and a random draw of the rest. About 0.5% of all pairs of compound and target were hits. A number with no mark means an inactive call.

Legend:
Assay in all cases: log2 fold change, soluble protein after heating vs DMSO (PISA); higher = thermal stabilisation; K562 lysate, 10 uM; active = over 0.2 and 3.5 SD of the protein, either way, in both replicates (recomputed)
erlotinib = compound: C#Cc1cccc(Nc2ncnc3cc(OCCOC)c(OCCOC)cc23)c1 [erlotinib]
Procedure, shortened: (§1)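 Log-two fold change in thermal stability relative to solvent controls is reported from duplicates. For each sample, crude K562 extract from dounce-homogenised pellets in PBS pH 7.4 with 1 mM MgCl2, at 1 mg/mL protein, was treated with 10 μM compound for 30 min. Aliquots heated for 3 min across 48°C-58°C were pooled, brought to 0.5% NP-40 at 4°C and cleared at 21,000xg for 90 min. The supernatant was quantified by TMTpro 16plex LC-MS/MS with channel sums equalised.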

[1] = compound: C/C(=N\NC(=O)C1=CC(=CC=C1)S(=O)(=O)N2CCOCC2)/C3=C(C=CC(=C3)Cl)O
Procedure, shortened: as §1

[2] = compound: C1=CC(=CC=C1C2=NC3=C(N2)C=C(C=C3)C(=O)N)OC4=CC=C(C=C4)Cl
Procedure, shortened: as §1

[3] = compound: C1=CC2=C(C=CC(=C2)/C=C\3/C(=O)NC(=NCC4=CC=CS4)S3)N=C1
Procedure, shortened: as §1

[4] = compound: C1=CC2=NC=CN=C2C=C1/C=C/3\C(=O)NC(=O)S3
Procedure, shortened: as §1

[5] = compound: C1=CC=C(C=C1)C2=NC(=C(N2)C3=CC=NC=C3)C4=CC(=C(C=C4)Cl)O
Procedure, shortened: as §1

[6] = compound: C1=CC=C2C(=C1)C3=NNC4=CC=CC(=C43)C2=O
Procedure, shortened: as §1

[7] = compound: C1CCN(C1)C(=O)NC2=CC=CC(=C2)NC3=NC=C(C(=N3)NCCC4=CN=CN4)Br
Procedure, shortened: as §1

[8] = compound: C1CN(CCC1(CC2=CC=C(C=C2)Cl)N)C3=NC=NC4=C3C=CN4
Procedure, shortened: as §1

IRAK-1-4 Inhibitor I = compound: C1COCCN1CCN2C3=CC=CC=C3N=C2NC(=O)C4=CC(=CC=C4)[N+](=O)[O-] [IRAK-1-4 Inhibitor I]
Procedure, shortened: as §1

ibrutinib = compound: C=CC(=O)N1CCC[C@@H](n2nc(-c3ccc(Oc4ccccc4)cc3)c3c(N)ncnc32)C1 [ibrutinib]
Procedure, shortened: as §1

[9] = compound: CC(=O)c1cnc2ccc(-c3cc(Cl)c(O)c(Cl)c3)nc2c1N[C@H]1CC[C@H](CN(C)C)CC1
Procedure, shortened: as §1

ralimetinib = compound: CC(C)(C)Cn1c(N)nc2ccc(-c3[nH]c(C(C)(C)C)nc3-c3ccc(F)cc3)nc21 [ralimetinib]
Procedure, shortened: as §1

[10] = compound: CC(C)(O)CC(=O)NCCn1ccc2ncnc(Nc3ccc(Oc4cccc(C(F)(F)F)c4)c(Cl)c3)c21
Procedure, shortened: as §1

[11] = compound: CC(C)C1=C2N=C(C=C(N2N=C1)NCC3=CC=CC=C3)NCCCCCCN
Procedure, shortened: as §1

[12] = compound: CC1=C(C(CC(=O)N1)C2=CC=C(C=C2)C(F)(F)F)C(=O)NC3=C(C=C4C(=C3)C=NN4)F
Procedure, shortened: as §1

[13] = compound: CC1=C(C2=C(C=C1)C(=O)C3=CC=CC=C3N2CCCN)C
Procedure, shortened: as §1

[14] = compound: CC1=C(C=C(C=C1)NC(=O)C2=CC(=CC=C2)C(C)(C)C#N)NC3=CC4=C(C=C3)N=CN(C4=O)C
Procedure, shortened: as §1

[15] = compound: CC1=C(C=C(C=C1)NC(=O)C2=CC(=CC=C2)N(C)C)NC(=O)C3=CC=C(C=C3)O
Procedure, shortened: as §1

[16] = compound: CC1=CC=C(C=C1)SC2=C3C=C(SC3=CN=C2)C(=O)N
Procedure, shortened: as §1

UniProt P06753, sequence (P06753 whole entry, looked up): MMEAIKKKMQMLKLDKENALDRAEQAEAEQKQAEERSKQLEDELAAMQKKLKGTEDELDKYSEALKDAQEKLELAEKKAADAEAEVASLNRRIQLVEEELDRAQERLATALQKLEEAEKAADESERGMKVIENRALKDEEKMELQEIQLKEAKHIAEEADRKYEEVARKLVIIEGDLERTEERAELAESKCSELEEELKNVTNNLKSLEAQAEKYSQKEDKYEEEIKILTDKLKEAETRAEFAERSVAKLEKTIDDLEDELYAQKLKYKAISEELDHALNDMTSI
UniProt Q15628, sequence (Q15628 whole entry, looked up): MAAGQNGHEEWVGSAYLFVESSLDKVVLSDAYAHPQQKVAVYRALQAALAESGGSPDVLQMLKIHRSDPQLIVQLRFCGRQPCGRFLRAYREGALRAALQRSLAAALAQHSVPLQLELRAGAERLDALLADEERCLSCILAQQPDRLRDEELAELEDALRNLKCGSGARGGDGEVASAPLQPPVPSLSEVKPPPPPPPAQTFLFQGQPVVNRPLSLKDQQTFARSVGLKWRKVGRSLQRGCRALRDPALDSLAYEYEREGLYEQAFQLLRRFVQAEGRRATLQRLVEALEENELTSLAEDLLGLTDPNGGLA
UniProt O60701, sequence (O60701 whole entry, looked up): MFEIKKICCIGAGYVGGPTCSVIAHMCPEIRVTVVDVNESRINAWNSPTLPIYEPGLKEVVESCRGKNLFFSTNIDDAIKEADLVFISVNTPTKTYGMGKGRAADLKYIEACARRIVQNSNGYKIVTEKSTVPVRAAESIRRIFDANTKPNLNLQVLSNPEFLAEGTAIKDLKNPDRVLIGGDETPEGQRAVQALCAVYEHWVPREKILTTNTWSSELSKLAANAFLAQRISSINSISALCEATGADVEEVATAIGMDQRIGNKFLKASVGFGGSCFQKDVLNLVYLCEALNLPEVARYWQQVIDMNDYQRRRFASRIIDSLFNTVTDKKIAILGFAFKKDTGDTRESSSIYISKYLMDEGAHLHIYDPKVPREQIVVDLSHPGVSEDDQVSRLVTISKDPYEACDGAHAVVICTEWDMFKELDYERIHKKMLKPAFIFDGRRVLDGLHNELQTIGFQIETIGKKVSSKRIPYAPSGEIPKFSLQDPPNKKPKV
UniProt Q9H4B7, sequence (Q9H4B7 whole entry, looked up): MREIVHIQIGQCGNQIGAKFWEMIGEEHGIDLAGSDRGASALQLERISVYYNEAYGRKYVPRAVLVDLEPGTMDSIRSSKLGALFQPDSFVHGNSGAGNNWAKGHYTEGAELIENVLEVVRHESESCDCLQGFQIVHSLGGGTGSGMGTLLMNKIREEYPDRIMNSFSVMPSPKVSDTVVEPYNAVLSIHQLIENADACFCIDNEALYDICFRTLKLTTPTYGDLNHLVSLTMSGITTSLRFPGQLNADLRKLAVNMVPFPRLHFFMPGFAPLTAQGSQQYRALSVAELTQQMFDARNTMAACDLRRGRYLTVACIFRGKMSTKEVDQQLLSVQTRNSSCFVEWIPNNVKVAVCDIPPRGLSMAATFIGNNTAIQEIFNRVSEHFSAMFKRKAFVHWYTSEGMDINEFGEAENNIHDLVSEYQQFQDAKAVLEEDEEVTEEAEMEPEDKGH
UniProt P0DPH7, sequence (P0DPH7 whole entry, looked up): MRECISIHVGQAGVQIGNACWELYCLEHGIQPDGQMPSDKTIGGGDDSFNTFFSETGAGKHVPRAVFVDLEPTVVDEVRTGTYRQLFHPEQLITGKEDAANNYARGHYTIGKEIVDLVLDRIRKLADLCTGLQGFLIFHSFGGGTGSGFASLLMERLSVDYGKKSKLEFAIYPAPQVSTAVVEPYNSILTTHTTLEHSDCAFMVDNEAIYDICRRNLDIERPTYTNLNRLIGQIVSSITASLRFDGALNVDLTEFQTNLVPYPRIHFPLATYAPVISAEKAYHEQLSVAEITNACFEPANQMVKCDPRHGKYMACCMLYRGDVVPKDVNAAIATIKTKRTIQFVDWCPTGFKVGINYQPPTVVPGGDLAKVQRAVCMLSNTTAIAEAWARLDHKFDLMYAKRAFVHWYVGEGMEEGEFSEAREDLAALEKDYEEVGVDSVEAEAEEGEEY
UniProt Q9P0S9, sequence (Q9P0S9 whole entry, looked up): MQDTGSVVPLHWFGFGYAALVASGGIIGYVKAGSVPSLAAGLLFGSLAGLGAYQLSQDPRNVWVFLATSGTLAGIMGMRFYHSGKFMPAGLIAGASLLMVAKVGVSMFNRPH
UniProt Q9UNS1, sequence (Q9UNS1 whole entry, looked up): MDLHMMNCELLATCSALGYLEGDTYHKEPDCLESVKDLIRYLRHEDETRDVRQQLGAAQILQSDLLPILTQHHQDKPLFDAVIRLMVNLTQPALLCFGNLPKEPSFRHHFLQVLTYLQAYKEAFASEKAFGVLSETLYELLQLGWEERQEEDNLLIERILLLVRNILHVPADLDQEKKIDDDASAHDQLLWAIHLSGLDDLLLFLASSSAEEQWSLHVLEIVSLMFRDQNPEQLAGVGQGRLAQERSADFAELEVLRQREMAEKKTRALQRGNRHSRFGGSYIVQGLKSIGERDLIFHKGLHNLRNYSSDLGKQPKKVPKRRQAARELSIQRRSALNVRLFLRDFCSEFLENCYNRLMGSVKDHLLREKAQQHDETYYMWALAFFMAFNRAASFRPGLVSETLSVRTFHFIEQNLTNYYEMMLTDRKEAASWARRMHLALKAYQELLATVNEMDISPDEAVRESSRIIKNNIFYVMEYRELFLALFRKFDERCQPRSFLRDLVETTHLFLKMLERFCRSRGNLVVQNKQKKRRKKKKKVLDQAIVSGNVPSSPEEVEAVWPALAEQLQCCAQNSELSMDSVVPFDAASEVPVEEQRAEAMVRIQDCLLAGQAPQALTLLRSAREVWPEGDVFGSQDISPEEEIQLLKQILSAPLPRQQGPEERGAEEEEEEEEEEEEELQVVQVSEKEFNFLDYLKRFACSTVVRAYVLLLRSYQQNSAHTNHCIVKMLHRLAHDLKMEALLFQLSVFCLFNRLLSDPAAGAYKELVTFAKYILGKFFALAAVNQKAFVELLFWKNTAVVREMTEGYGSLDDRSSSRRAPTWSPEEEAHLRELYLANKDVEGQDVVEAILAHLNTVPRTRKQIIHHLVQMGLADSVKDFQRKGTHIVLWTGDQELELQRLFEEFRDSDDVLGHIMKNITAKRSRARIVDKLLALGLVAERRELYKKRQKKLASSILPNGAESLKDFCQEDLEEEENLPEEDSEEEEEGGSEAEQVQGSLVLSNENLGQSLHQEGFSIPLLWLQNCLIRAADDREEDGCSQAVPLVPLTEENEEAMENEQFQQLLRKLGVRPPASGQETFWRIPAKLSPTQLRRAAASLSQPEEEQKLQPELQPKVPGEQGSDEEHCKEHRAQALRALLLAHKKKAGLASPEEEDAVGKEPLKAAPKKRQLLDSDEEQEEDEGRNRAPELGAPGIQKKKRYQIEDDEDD
UniProt P43897, sequence (P43897 whole entry, looked up): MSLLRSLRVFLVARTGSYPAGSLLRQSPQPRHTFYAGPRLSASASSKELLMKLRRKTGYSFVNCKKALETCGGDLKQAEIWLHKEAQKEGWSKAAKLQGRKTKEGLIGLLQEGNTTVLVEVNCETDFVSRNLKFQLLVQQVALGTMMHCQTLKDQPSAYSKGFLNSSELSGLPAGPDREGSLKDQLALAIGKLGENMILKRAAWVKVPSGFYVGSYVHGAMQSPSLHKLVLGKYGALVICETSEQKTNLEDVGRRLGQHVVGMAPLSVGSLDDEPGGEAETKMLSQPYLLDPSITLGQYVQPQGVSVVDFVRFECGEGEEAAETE
UniProt P17480, sequence (P17480 whole entry, looked up): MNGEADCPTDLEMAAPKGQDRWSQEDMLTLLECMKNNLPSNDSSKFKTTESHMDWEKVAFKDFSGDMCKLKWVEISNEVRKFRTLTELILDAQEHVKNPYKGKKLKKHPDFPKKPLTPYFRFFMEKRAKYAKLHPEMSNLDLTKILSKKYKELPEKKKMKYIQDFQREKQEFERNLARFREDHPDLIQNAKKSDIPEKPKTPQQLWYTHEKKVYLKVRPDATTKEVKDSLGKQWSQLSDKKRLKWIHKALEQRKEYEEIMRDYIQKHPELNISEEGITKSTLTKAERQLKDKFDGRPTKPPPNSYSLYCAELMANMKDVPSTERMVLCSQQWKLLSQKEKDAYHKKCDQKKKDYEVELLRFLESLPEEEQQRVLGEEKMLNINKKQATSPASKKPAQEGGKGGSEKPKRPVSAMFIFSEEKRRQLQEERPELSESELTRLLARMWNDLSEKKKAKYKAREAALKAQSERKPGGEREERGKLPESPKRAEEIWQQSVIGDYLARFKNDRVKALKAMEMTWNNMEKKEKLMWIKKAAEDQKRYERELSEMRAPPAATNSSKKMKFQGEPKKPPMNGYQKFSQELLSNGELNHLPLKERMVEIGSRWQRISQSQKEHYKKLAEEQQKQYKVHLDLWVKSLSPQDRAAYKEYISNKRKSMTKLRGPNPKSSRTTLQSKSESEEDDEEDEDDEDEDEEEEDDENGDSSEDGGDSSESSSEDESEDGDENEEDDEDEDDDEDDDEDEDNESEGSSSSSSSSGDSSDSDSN
UniProt Q9NUQ7, sequence (Q9NUQ7 whole entry, looked up): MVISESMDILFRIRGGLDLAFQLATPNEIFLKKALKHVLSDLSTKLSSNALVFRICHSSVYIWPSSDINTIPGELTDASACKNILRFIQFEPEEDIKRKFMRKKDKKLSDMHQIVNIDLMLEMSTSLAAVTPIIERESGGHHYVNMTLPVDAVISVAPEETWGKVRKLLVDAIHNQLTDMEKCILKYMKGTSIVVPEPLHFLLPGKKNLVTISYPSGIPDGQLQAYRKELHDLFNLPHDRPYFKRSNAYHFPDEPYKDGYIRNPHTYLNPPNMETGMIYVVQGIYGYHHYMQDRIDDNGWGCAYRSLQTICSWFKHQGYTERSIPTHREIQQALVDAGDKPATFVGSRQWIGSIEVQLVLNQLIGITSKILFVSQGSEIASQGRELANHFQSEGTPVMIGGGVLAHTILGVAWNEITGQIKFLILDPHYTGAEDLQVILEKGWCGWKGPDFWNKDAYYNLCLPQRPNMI

| Target | log2 fold change (erlotinib) | log2 fold change [1] | log2 fold change [2] | log2 fold change [3] | log2 fold change [4] | log2 fold change [5] | log2 fold change [6] | log2 fold change [7] | log2 fold change [8] | log2 fold change (IRAK-1-4 Inhibitor I) | log2 fold change (ibrutinib) | log2 fold change [9] | log2 fold change (ralimetinib) | log2 fold change [10] | log2 fold change [11] | log2 fold change [12] | log2 fold change [13] | log2 fold change [14] | log2 fold change [15] | log2 fold change [16] |
| --- | --- | --- | --- | --- | --- | --- | --- | --- | --- | --- | --- | --- | --- | --- | --- | --- | --- | --- | --- | --- |
| TRADD (UniProt Q15628) | 0.053 | 0.258 (active) | 0.03 | -0.224 | 0.009 | -0.013 | 0.251 | 0.029 | 0.076 | 0.033 | 0.013 | 0.017 | -0.005 | -0.012 | -0.018 | -0.015 | -0.001 | 0.017 | 0.021 | 0.019 |
| TBL2 (UniProt Q9Y4P3) | -0.019 | 0.061 | -0.027 | 0.061 | -0.023 | 0.038 | -0.06 | -0.027 | 0.001 | -0.022 | 0.014 | 0.059 | 0.005 | -0.001 | 0 | 0.045 | 0.031 | -0.008 | 0.03 | 0.05 |
| TROAP (UniProt Q12815) | -0.023 | -0.02 | 0.028 | -0.036 | -0.054 | 0.017 | -0.027 | 0.035 | 0.104 | -0.011 | 0.191 | -0.096 | 0.042 | -0.02 | 0.037 | 0.011 | 0.02 | -0.006 | 0.08 | -0.25 |
| TUBA3C (UniProt P0DPH7) | 0.03 | -0.605 | 0.039 | -0.029 | 0.023 | -0.023 | -0.01 | -0.011 | 0.036 | 0.037 | -0.009 | -0.007 | 0.041 | -0.045 | -0.047 | 0.002 | 0.029 | -0.021 | 0.038 | 0.001 |
| TUBA4A (UniProt P68366) | 0.074 | 0.019 | -0.017 | -0.034 | -0.01 | -0.036 | -0.017 | 0 | 0.036 | 0.032 | -0.012 | 0.023 | 0.012 | 0.017 | 0.023 | -0.031 | -0.013 | 0.017 | -0.017 | 0.012 |
| TSFM (UniProt P43897) | -0.013 | 0.009 | -0.035 | -0.003 | -0.002 | 0.017 | -0.063 | 0.024 | 0.034 | -0.024 | 0.004 | -0.05 | 0.03 | 0.026 | 0.015 | -0.024 | -0.003 | 0.116 | 0.017 | -0.063 |
| TRIM56 (UniProt Q9BRZ2) | 0.053 | -0.021 | 0.021 | -0.049 | 0.141 | -0.013 | 0.033 | 0.039 | 0.003 | 0.062 | 0.023 | 0.007 | 0.028 | 0.001 | -0.03 | 0 | 0.002 | -0.06 | 0.014 | 0.033 |
| TUBB1 (UniProt Q9H4B7) | 0.011 | 0.091 | 0.005 | 0.01 | 0.022 | -0.011 | 0.014 | 0.015 | 0.027 | 0.019 | -0.005 | -0.01 | -0.003 | -0.007 | 0 | 0.049 | 0.028 | -0.036 | 0.002 | 0.012 |
| TIMELESS (UniProt Q9UNS1) | 0.023 | 0.069 | -0.083 | -0.003 | -0.002 | -0.001 | -0.068 | -0.018 | 0 | -0.032 | 0.011 | -0.079 | 0.006 | -0.053 | -0.01 | 0.011 | -0.007 | -0.01 | 0.029 | -0.027 |
| UGDH (UniProt O60701) | 0.002 | 0.046 | -0.02 | -0.009 | 0.02 | -0.041 | -0.051 | -0.004 | -0.052 | -0.053 | 0.02 | 0.02 | 0.085 | -0.004 | -0.004 | 0.019 | 0.215 (active) | -0.037 | 0.058 | 0.031 |
| UFSP2 (UniProt Q9NUQ7) | -0.04 | -0.034 | 0.028 | 0.098 | -0.015 | -0.042 | -0.055 | -0.026 | -0.037 | 0.023 | 0.004 | -0.005 | 0.023 | -0.004 | -0.023 | 0.01 | 0.005 | -0.036 | -0.003 | -0.006 |
| TMEM14C (UniProt Q9P0S9) | 0.027 | -0.201 | 0.046 | -0.011 | -0.039 | 0.022 | 0.063 | -0.177 | -0.042 | 0.064 | 0.04 | 0.085 | 0.129 | -0.077 | -0.135 | -0.047 | -0.146 | 0.048 | 0.007 | 0.152 |
| UBTF (UniProt P17480) | 0.02 | 0.015 | 0.018 | 0.03 | -0.009 | 0.002 | 0.027 | 0.009 | -0.022 | -0.024 | 0.026 | 0.025 | 0.017 | -0.002 | 0.016 | 0.046 | -0.075 | -0.022 | 0.044 | -0.002 |
| TGOLN2 isoform 7 (UniProt O43493) | -0.108 | 0.007 | 0 | 0.022 | -0.036 | -0.021 | 0.012 | -0.025 | 0.011 | 0.029 | -0.023 | 0.013 | -0.065 | -0.058 | 0.003 | 0.009 | 0.005 | -0.033 | 0.051 | -0.013 |
| TPX2 (UniProt Q9ULW0) | -0.014 | -0.008 | 0.032 | -0.022 | -0.013 | 0.019 | 0.001 | -0.005 | -0.026 | 0.006 | 0.024 | -0.01 | 0.003 | -0.006 | 0.036 | -0.005 | -0.008 | 0.062 | 0.001 | -0.01 |
| TPM3 (UniProt P06753) | -0.022 | 0.027 | -0.026 | -0.042 | -0.012 | 0.014 | 0.068 | 0.035 | -0.021 | -0.019 | 0.009 | -0.001 | -0.028 | 0.022 | 0.013 | -0.028 | 0.013 | -0.038 | -0.016 | -0.007 |
